D1 antagonist = Antagonist of Human D 1 Dopamine Receptor: qHTS | HEK293 TREx D1 cells, calcium flux, dopamine EC80; hits give low values | 360,000 tested, 3.2% active | activity change, negative = inhibition, % at 10 µM; in the data active = activity change below about -30%; also: % is scaled to controls: 0 for no effect and ±100 for the full control effect
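Cells carrying a force-coupled, tetracycline-inducible human D1 receptor report calcium flux. Each well gets a 10 s baseline, compound with 180 s monitoring, then an EC80 dopamine stimulus with a second 180 s kinetic read.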
D3 ag = qHTS of D3 Dopamine Receptor Agonist: qHTS | D(3) dopamine receptor (Homo sapiens), P35462 | D3R DiscoveRx beta-arrestin cells, luminescence, 90 min | max activation, % | 410,000 tested, 0.58% active | AID 652048, 2013; in the data active = max activation above about 30%; also: 0% is about no effect
Target sequence (P35462 whole entry, looked up): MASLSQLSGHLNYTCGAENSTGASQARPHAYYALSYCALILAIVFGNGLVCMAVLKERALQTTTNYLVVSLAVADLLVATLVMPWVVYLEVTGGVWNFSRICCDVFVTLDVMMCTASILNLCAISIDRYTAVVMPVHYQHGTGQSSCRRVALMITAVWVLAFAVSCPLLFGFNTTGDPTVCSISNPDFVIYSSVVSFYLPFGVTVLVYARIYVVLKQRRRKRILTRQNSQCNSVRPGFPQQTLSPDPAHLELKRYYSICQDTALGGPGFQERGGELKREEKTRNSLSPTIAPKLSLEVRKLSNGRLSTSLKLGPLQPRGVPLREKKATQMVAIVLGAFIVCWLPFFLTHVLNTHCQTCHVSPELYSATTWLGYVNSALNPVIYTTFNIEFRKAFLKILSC
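Agonist-mode cell screen: cells plated at 1500/well and incubated overnight at 37 °C, then exposed to library compounds for 90 min at 37 °C. Detection reagent was added for 30–60 min at room temperature, and luminescence was read.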
D3 antag = qHTS of D3 Dopamine Receptor Antagonist: qHTS | D3R cells, DiscoveRx beta-arrestin luminescence, antagonist mode; hits give low values | max response, negative = inhibition, % | 360,000 tested, 2.5% active | D(3) dopamine receptor (Homo sapiens), P35462; in the data active = max response below about -50%; inconclusive = no clear call, values can overlap the other calls; also: % is scaled to controls: 0 for no effect and ±100 for the full control effect
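Cells plated overnight at 1500 cells/well, then exposed to library compounds with dopamine controls for 90 minutes at 37 degrees C. DiscoveRx reagent added for 30–60 minutes at room temperature; luminescence read, quantitative HTS format.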
D1 PAM = Potentiators of Human D1 Dopamine Receptor: qHTS; D(1A) dopamine receptor (Homo sapiens), P21728; HEK293 TREx D1 cells, calcium flux, dopamine EC20 potentiation; potentiation, % at 10 µM; 360,000 tested, 0.036% active; in the data active = potentiation above about 30%; also: 0% is about no effect
D1 agonist = Allosteric Agonists of the Human D1 Dopamine Receptor: qHTS; D(1A) dopamine receptor (Homo sapiens), P21728; HEK293 T-REx D1 cells, calcium flux, agonist mode; activation, % at 2 µM; 360,000 tested, 1% active; AID 504660, 2011; in the data active = activation above about 30%; also: 0% is about no effect
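Tetracycline-induced HEK293 TREx D1 cells, force-coupled to calcium signalling, were dye-loaded with a no-wash calcium kit. Compound was pin-added after a 10 s baseline. Fluorescence was read kinetically at 1 cycle/s for 180 s, with calcium rises flagged as agonism.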
* hit, by the source's call; ? = inconclusive; / = no result shown. Compounds with a hit are over-represented: about 6% of the library has one in this group of screens.

SMILES	D1 antagonist	D3 ag	D3 antag	D1 PAM	D1 agonist
CCc1c(C#N)sc(C(N)=O)c1CC	-58*	-6	-9	1	0
Cc1cc2ccccc2n1CCNC(=O)c1ccc(Br)cc1	-29	-23	/	-3	4
COc1ccc(-n2c(-c3ccc(C)cc3)cc3c2CC(C)(C)CC3=O)cc1Cl	4	-4	/	7	2
Cc1ccc(C(=O)NCCCNc2ccccc2[N+](=O)[O-])cc1	-44*	-29	-28	-7	1
COc1cccc(OC)c1C(=O)N1CCN(Cc2c[nH]c3ccccc23)CC1	/	3	5	/	/
CCN1CCN(CC(=O)N2N=CCC2c2ccccc2)CC1 (configuration not stated)	-2	-9	-51*	-8	3
c1ccc(Oc2cccc(OCCCCN3CCCC3)c2)cc1	-8	-15	-18	-5	15
CSc1ccc(/C=N/NC(=O)CN2CCN(Cc3ccccc3)CC2)cc1	-1	-23	9	-3	1
COc1ccc(Nc2cc(C)c3cc(NC(=O)c4cc(OC)cc(OC)c4)ccc3n2)cc1	-4	8	/	2	4
CN1CCN(C(CNC(=O)C(=O)Nc2ccc3c(c2)OCCO3)c2ccc(F)cc2)CC1 (configuration not stated)	-3	108*	-1	-4	4
COc1cccc(C(=O)NNC(=O)C2CCCO2)c1 (configuration not stated)	-30	11	10	-9	3
O=C(Nc1ccccc1Br)c1cc(S(=O)(=O)NC2CCCCC2)ccc1F	-8	-7	/	0	3
CN1Cc2c(N3CCOCC3)nc3sc(C(=O)c4ccc(Br)cc4)c(N)c3c2CC1(C)C	-49*	-22	-50*	-12	34*
Cc1ccc(Cl)cc1-n1ncc2c(NCCc3ccccc3)ncnc21	-2	11	/	-1	-3
Cc1cc(N/N=C/c2ccc([N+](=O)[O-])o2)nc2ccccc12	2	-5	-26	1	48*
N#CCCN1CCN(Cc2cc(-c3ccccc3)ccc2O)CC1	-16	-10	-96*	-6	11
NC(=O)CC(NC(=O)Cc1ccc(Br)cc1)c1ccc(N2CCC(Cc3ccccc3)CC2)c([N+](=O)[O-])c1 (configuration not stated)	6	-2	-97*	-2	3
N#CC1=C(N)OC2=C(CC/C2=C\c2ccccc2)C1c1ccccc1 (configuration not stated)	-20	1	-1	-7	-1
CC(C)CCC1(CCNC(C)c2cccs2)CCOC(C)(C)C1 (configuration not stated)	-36*	-7	-2	-1	3
COc1ccc(C(CNC(=O)c2cccc(S(=O)(=O)Nc3ccc(F)cc3)c2)N(C)C)cc1 (configuration not stated)	-23	-31	?	-6	44*
C=CCOC(=O)c1[nH]c2c(c1C)C(=O)CC(c1ccco1)C2 (configuration not stated)	-19	-9	-26	-1	5
O=S(=O)(c1ccc(F)cc1)N1CCN(C(=S)NCCc2ccccc2)CC1	-4	-3	-18	-8	15
O=C(NCC(c1ccco1)S(=O)(=O)c1cccs1)c1ccccc1 (configuration not stated)	/	0	/	-2	0
CC(=O)C1=C(c2ccc(F)cc2)N(C(C)=O)n2c(nnc2C2CCCCC2)S1	/	8	/	0	3
O=c1cc(-c2ccccc2)n2c(SCc3ccc(Br)cc3)nnc2[nH]1	/	1	/	5	-4
SMILES	D1 antagonist	D3 ag	D3 antag	D1 PAM	D1 agonist
CCOC(=O)C1CCCN(C(=O)Cn2cnc3c2c(=O)n(C)c(=O)n3C)C1 (configuration not stated)	-9	32*	15	-1	1
CCOC(=O)N1CCN(c2ccc(C(=O)c3ccccc3)cc2F)CC1	-42*	1	19	-11	11
CC[n+]1c(/C=C/N(C)c2ccccc2)oc2ccc(Cl)cc21	-12	9	9	-12	1
COC(CC(=O)NNC(=S)Nc1ccccc1)OC	4	1	-4	-6	3
CCOc1ccccc1N1CCN(Cc2ccc(Br)s2)CC1	4	7	-95*	-2	4
COC(=O)Cn1c(O)c(N=NC(=O)c2ccc3c(c2)OCO3)c2ccccc21	-35*	4	-15	3	0
CCOC(=O)C1CCN(C(=O)Cc2c(C(=O)O)n(CC)c3ccccc23)CC1	-87*	-19	-14	-5	1
CCOC(=O)c1cccc(NC(=O)C2CCN(S(=O)(=O)c3cn(C)cn3)CC2)c1	-6	3	/	0	-1
CCN(CC)S(=O)(=O)c1cc(C(=O)N(C)CC(=O)Nc2ccc(Cl)cc2)ccc1Cl	-33*	-29	?	-4	5
CN(c1ccc(C(=O)N2CCCCCC2)cc1)S(=O)(=O)c1ccc(Cl)cc1	-38*	3	8	-8	17
CN(C)CC/C=C1/c2ccccc2COc2ccccc21	-74*	/	/	-4	9
C[C@H](CO)N1C[C@H](C)[C@@H](CN(C)S(=O)(=O)c2cn(C)cn2)Oc2ccc(NS(=O)(=O)c3ccccc3)cc2C1=O	/	35*	7	/	/
O=C(CCSCc1ccccc1Cl)N1CCN(c2ccc(F)cc2)CC1	2	2	/	-1	1
CN1c2ccccc2C(O)=C(C(=S)Nc2ccc(Cl)cc2)S1(=O)=O	-17	4	-87*	-5	5
O=S(=O)(Nc1ccccc1O)c1cccc2cccnc12	-35*	5	4	-12	13
CCOC(=O)c1c(Oc2ccc(OC)cc2)nnc(-c2ccccc2)c1-c1ccccc1	-2	4	/	-1	6
Cc1cc(=O)[nH]c(Cc2ccc(OC(C)C)cc2)n1	-76*	7	5	-4	1
Cc1ccc(-c2nc(N)sc2CC(=O)OCC(=O)NCC2CCCO2)cc1 (configuration not stated)	-42*	2	-10	-7	0
CN(CCOc1ccccc1)CC(O)COCc1ccccc1F (configuration not stated)	14	-5	?	-4	3
CCOc1cc(C)c(C(C)C)cc1S(=O)(=O)N1CCN(C)CC1	-2	8	-21	11	2
CC(=O)OCC1=C[C@@H]2OC(=O)C3=CO[C@@H](O[C@@H]4O[C@H](CO)[C@@H](O)[C@H](O)[C@H]4O)[C@H]1[C@@H]32	/	70*	-11	-2	4
COc1ccccc1NC(=O)C(Cc1ccccc1)NS(=O)(=O)c1cccc2nsnc12 (configuration not stated)	0	-5	/	3	0
Cc1ccc(CNc2ncnc3c2cnn3-c2ccccc2)cc1	60	8	8	2	53*

From PubChem BioAssay
